Where “and” joins values, the source holds several entries; their conditions need not be identical. Equal values may be shown once. In all, about 16,000 compounds went through this assay and about 40 (0.2%) were called active. Inconclusive results (about 1%) are left out. Calls follow the shape of the dose curve; as a rule, active = well fitted activation curve with a large enough effect; inconclusive = small, poorly fitted or top-dose-only effect, or another doubt; inactive = no such curve, though single readings can be large or run the other way. What follows is part of a selection rich in actives, with near analogues and random picks from the rest. More than one record can exist for a structure, and the calls need not agree.
Molecular target: Rap guanine nucleotide exchange factor 4 (Homo sapiens) (UniProt Q8WZA2)
Sequence (Q8WZA2 whole entry, looked up): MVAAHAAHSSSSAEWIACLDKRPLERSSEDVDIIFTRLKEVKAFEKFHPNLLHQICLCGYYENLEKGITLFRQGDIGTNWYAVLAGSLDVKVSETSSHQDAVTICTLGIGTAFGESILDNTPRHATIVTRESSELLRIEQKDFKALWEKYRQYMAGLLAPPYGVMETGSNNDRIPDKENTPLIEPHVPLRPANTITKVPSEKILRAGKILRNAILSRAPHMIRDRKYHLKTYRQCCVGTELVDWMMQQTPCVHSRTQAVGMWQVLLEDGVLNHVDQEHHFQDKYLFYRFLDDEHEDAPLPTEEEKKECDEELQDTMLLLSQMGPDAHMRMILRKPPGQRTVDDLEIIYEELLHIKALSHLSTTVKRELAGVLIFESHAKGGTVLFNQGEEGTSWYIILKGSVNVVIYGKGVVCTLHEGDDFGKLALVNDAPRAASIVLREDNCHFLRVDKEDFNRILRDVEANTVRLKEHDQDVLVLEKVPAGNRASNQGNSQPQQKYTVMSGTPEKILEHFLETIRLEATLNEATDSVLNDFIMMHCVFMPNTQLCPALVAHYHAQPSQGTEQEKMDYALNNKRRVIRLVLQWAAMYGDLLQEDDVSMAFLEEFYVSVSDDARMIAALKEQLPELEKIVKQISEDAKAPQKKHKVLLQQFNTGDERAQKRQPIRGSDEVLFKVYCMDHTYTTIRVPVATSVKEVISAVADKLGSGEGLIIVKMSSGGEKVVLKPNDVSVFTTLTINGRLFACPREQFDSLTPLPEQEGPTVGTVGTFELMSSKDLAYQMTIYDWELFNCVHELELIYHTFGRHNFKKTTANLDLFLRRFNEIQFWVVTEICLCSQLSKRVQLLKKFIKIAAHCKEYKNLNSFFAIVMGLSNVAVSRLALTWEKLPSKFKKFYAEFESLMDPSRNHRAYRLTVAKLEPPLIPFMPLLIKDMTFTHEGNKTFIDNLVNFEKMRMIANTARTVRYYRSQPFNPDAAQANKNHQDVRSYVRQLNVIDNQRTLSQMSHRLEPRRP
Test: Validation qHTS for agonist of cAMP-regulated guanine nucleotide exchange factor 4 (EPAC2);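 as to activation: exchange makes BODIPY-GDP fluorescence drop when released from Rap1B; series mostly up to about 150 µM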
Details: EPAC2 Rap1B BODIPY-GDP exchange, fluorescence; activation: active compounds read high
In short: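 Signal normalized against 6.5 mM cAMP as agonist control. Mix of EPAC2 (100 nM), RAP1B-BODIPY-GDP (250 nM) and GDP (50 uM) was read kinetically at 480/540 nm, every 5 min over 30 min, after 5 min room-temperature incubation with compound.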
% is scaled to controls: 0 for no effect and ±100 for the full control effect; potency is read from the fitted curve at half-maximal effect.

activation, inactive:
N#CC[C@H](Cc1ccccc1)N1CC[C@@H](NC(=O)OCc2ccccc2)CCC1=O -28.7%
CCCCCCCCCCCCCCCCCCN(CCCCCCCCCCCCCCCCCC)c1ccc(/C=C/c2ccnc3ccccc23)cc1 -21.8%
C[C@]12CC[C@@H]3c4ccc(OC(=O)c5ccccc5)cc4CC[C@H]3[C@@H]1CC[C@@H]2O -2.11%
O=C(O)c1cccc(/C=C2/C[C@@H]3[C@@H](/C=C/[C@@H](O)C4CCCCC4)[C@H](O)C[C@@H]3O2)c1 15.9%
O=c1c(-c2ccccc2)nc2cnc(Oc3ccccc3)nc2n1Cc1cccs1 -18.6%
Nc1ccc(O)cc1 25.8% and 23.8%
CN(C)C(=O)c1ccc(-c2cc(NCc3cccs3)ncn2)cc1 -16.8%
COc1cccc2c1C(=O)c1c(O)c3c(c(O)c1C2=O)C[C@@](O)(C(=O)CO)C[C@@H]3O[C@H]1C[C@H](N)[C@H](O[C@@H]2CCCCO2)[C@H](C)O1 1.58%
COc1ccccc1-c1nccc(NCc2cccc(C)c2)n1 -13.6%
Clc1ccc[n+](CCCCC[n+]2cccc(Cl)c2)c1 -27.9%
COCCn1c(=O)c(-c2ccc(F)cc2)nc2cnc(Nc3cccc(OC)c3)nc21 6.42%
COc1ccc(C(=O)N2CCC[C@@]3(CCN(c4ncccn4)C3)C2)cc1 -15.1%
OC(c1ccc2c(c1)CN(Cc1cccn1-c1ncccn1)CCO2)C1CCCCC1 (stereo unspecified) -21.5%
COC(=O)C1C(O)CC[C@H]2CN3CCc4c([nH]c5ccccc45)C3C[C@H]12 (stereo partly specified) 2.5%
COC(=O)C1[C@H]2SC(C)(C)C(C(=O)OC)N2C(=O)N1Cc1ccccc1 (stereo partly specified) -17.5%
C=C1Cc2c(Cl)cc3[nH]c4c5c3c2[C@@]2(O)[C@@H]1C[C@@H]2C(C)(C)O[C@H]5[C@@H]1CC[C@@]2(O)[C@@]35O[C@@H]3[C@@H](O)[C@@H](C(=O)O)O[C@H]5CC[C@]2(C)[C@@]41C -9.97%
COc1ccc(OC)c(CN2CCCC(c3nc(-c4ccncc4)ncc3-c3ccccc3C)C2)c1 (stereo unspecified) -2.68%
C[C@]12CCC(=O)C=C1CCC1C3CC[C@](O)(C(=O)CO)[C@@]3(C)CC3OC312 (stereo partly specified) -18.8%
Cc1oc(-c2ccccc2NC(=O)c2ccccc2)nc1CNC(=O)C1CC(=O)OC12CCCCC2 (stereo unspecified) -5.24%
CCn1c(-c2ccccc2F)nc2cc(NC(C)=O)cc(C(=O)N3CCNC(=O)C3CC(=O)OC)c21 (stereo unspecified) -2.82%
OC(CN1CCCCC1)c1cc(-c2ccccc2)on1 (stereo unspecified) 8.32%
CCCCCCCCCC[n+]1ccc(/C=C/c2c[nH]c3ccccc23)c2ccccc21 -5.9%
CCCCCCCCCCCCCCCC[n+]1ccc(/C=C/c2c(C)[nH]c3ccccc23)cc1 -30%
O=S1(=O)CCOCCCN1Cc1cccc(F)c1 -1.25%
c1ccc2nc3ccccc3cc2c1 -8.02%
O=c1c(-c2ccc(Cl)cc2)nc2cnc(N3CCOCC3)nc2n1Cc1ccc(F)cc1 -11.5%
C[N+]1(Cc2ccccc2)CCC(C(=O)OCC2CCCC2)CC1 (stereo unspecified) -12.2%
COC(=O)C1N[C@@H]([C@@H](NC(=O)COc2ccccc2)C(=O)Nc2ccc(OC)cc2)SC1(C)C (stereo partly specified) -24.1%
CC(C)CN1CCC2(CC1)CCN(C(=O)c1ccco1)CC2 -7.83%
O=c1oc2c(O)c(O)cc3c(=O)oc4c(O)c(O)cc1c4c23 0.203%
CO[C@H]1[C@H](NC(=O)c2ccco2)c2ccccc2C12CCN(Cc1cnc(N(C)C)s1)CC2 -21.4%
COc1ccc(-c2nc3cnc(OC)nc3n(C[C@H]3CCCO3)c2=O)cc1 -6.48%
COCc1ccc(CN2CCOc3c(O)cc(-c4cc(C)c5ccc(F)cc5n4)cc3C2)o1 8.6%
COCC(=O)N1CCC[C@@]2(CCN(c3ccccn3)C2)C1 -5.3%
OC(C1=C/C(=C\c2ccncc2)c2ccccc21)c1ccncc1 (stereo unspecified) -21.2%
O=c1c(-c2ccc(F)cc2)nc2cnc(Oc3cccc(Cl)c3)nc2n1C[C@H]1CCCO1 10.2%
O=c1c(-c2ccc(F)c(F)c2)nc2cncnc2n1Cc1ccccc1 -20.1%
CC(C)C(C)/C=C/C(C)C1CCC2C3=CCC4CC(=O)CC[C@@]4(C)C3CC[C@]21C (stereo partly specified) 0.449%
CC(=O)NCC(=O)NCC1Cc2cc(C)cc(-c3ccccn3)c2O1 (stereo unspecified) 0.493%
O=C(c1ccncc1)N1CCC2(CCCN(c3ccc(-c4ccccc4)cc3)C2)CC1 -3.07%
Cc1cc2c(c(-c3cnccn3)c1)OC(CNC(=O)c1cc(Cl)ccc1F)C2 (stereo unspecified) 5.25%
O=C1CCNCCN1[C@H](CO)c1ccccc1 -16.1%
CC1=CC(=O)c2ccccc2C1=O -29.9%
COc1cc2c(cc1OC)C(=O)N(C)CC2 -9.91%
OCCN(CCO)c1ccc(/C=C/c2ccnc3ccccc23)cc1 -44.7%
COC(=O)C1C(O)CC[C@@H]2CN3CCc4c([nH]c5ccccc45)C3C[C@@H]12 (stereo partly specified) -7.23% and -17.2%
O=C1[C@H](Cc2ccccc2)NC/C=C\C[C@@H](c2ccc(Cl)cc2)N1Cc1ccccc1 -43%
Cc1cc(C)n2nc(C(=O)NCC3Cc4cccc(-c5ccc(S(C)(=O)=O)cc5)c4O3)cc2n1 (stereo unspecified) 2.37%
O=C(O)[C@@H]1CN[C@@H](C(=O)O)C1 11.8%
CC[C@@H]1[C@H]2CCCC(=O)N3CC[C@@H](C[C@H]1O)[C@@H]23 -8.94%
Cc1cccc(N(C)C(=S)Oc2ccc3c(c2)CCC3)c1 13.3%
CC(C)(CNC(=O)c1cnn(-c2nccc(-c3ccccc3F)n2)c1C1CC1)N1CCOCC1 -17.8%
CC(=O)c1ccc(F)c(-c2cc(C)cc3c2OC(CNC(=O)C[C@@H]2C[C@@H](C)NC(=S)N2)C3)c1 (stereo partly specified) -13.4%
COc1ccc(C(=O)C[n+]2cccc3cccc(O)c32)cc1 -13.2%
CCn1c(C)nc2cc(NS(=O)(=O)c3ccccc3)cc(C(=O)N3C[C@@H](C)O[C@@H](C)C3)c21 -0.794%
CC(=O)OCC1=C(C(=O)O)N2C(=O)C(NC(=O)CSc3ccncc3)[C@@H]2SC1 (stereo partly specified) -16.2%
Cc1cnc2ccccc2c1/C=C/c1ccc(N(C)C)cc1 20.8%
OC1CCN(Cc2ccc3c(c2)CN(Cc2ccc(Oc4ncccn4)cc2)CCO3)CC1 -1.28%
CC(=O)Nc1ccc(S[C@@H](CCN2CC[C@H](C(C)(C)C)CCC2=O)c2ccccc2)cc1 -31.2%
Cc1cnc(CNc2cc(-c3ccc(N(C)C)cc3)ncn2)cn1 -19.7%
COc1ccc(N2C(=O)[C@@H]3C[C@H]2CN3Cc2ccc3nccnc3c2)cc1Cl -3.06%
CC(=O)O[C@H]1C[C@H]2CC[C@@H]3[C@H]4C[C@@H]([N+]5(C)CCCCC5)[C@@H](OC(C)=O)[C@]4(C)CC[C@@H]3[C@@]2(C)C[C@@H]1[N+]1(C)CCCCC1 -8.62%
COc1cc(/C(C)=C/c2ccccc2)c2c(c1)oc1ccccc12 -19%
CC1CN(c2cc3c(cc2F)c(=O)c(C(=O)O)cn3-c2ccc(F)cc2F)CCN1 (stereo unspecified) -22.2%
COc1cccc(-c2ccc3ncnc(NCc4cccnc4)c3c2)c1 -11%
Cc1cnc(SCCN2CCOCC2)nc1C1CCCN(C(=O)c2cccc3c(C)c(C)[nH]c23)C1 (stereo unspecified) -5.56%
COC(=O)C(O)C1C(C)(C)C(OC(C)=O)C2CC3=C4CC(=O)OC(c5ccoc5)[C@]4(C)CCC3[C@@]1(C)C2=O (stereo partly specified) -10.7%
CO[C@H]1[C@H](NC(=O)c2ccsc2)c2ccccc2C12CCN(Cc1c(O)ccc3ccccc13)CC2 -7.57%
Cc1cc(CC(=O)O)c(C)n1-c1ccc(Cl)cc1 -0.347%
C[N+](C)(CCOc1ccccc1)Cc1cccs1 -2.61%
CCOC(=O)C[C@H]1c2cc(F)ccc2S(=O)(=O)N1C1CCCC1 -9.78%
CCNc1ncc2nc(-c3cccs3)c(=O)n(CCc3ccccc3)c2n1 -14%
COc1ccccc1-c1ccnc(-n2ncc(C(=O)NCc3cccnc3)c2C)n1 8.95%
O=C(O)c1ccc2nc(-c3ccccc3)c(-c3ccccc3)nc2c1 11.6%
COc1ccccc1CNc1ncncc1-c1ccccc1CN(C)C -6.39%
COc1cc(N)c(N)cc1OC -7.59%
CC(C)NC(=O)N1CCC2(CC1)CCN(S(=O)(=O)c1ccccc1)CC2 -7.09%
O=C(O)CCC(=O)OC[C@@H](NC(=O)C(Cl)Cl)C(O)c1ccc([N+](=O)[O-])cc1 (stereo partly specified) -9.09%
COc1cccc(Cn2c(=O)c(C)nc3cnc(N4CCOCC4)nc32)c1 1.39%
Cc1cnc(-n2ncc(C(=O)NCc3ccccn3)c2C2CC2)nc1-c1cccs1 -5.87%
O=C(C[N+]12CCCc3cccc(c31)CCC2)c1ccccc1 -2.28%
COc1ccccc1/C=C\C(=O)OC[C@@H]1CCCN2CCCC[C@H]12 -21.1%
CSc1nnc(CNC(=O)c2c(-c3ccccc3)noc2C)n1-c1ccc(F)cc1 -0.342%
CC[C@@]1(O)C(=O)OCc2c1cc1n(c2=O)Cc2cc3cc(O)ccc3nc2-1 -2.34% and 12.4%
CN(C)C(=O)c1ccc(-c2nc(N3CCOCC3)c3ccccc3n2)cc1 -5.48%
COc1ccc2[nH]cc(CCNc3nc(-c4c(C)noc4C)nc4ccccc34)c2c1 6.86%
CN(C)c1ccc(C(=C2C=CC(=[N+](C)C)C=C2)c2ccccc2)cc1 -24.7%
COc1ccccc1CCNc1ncnc2sc(C(=O)N3CCCC3)c(C)c12 -2.93%

Potency, active:
CCCN(CCC)c1ccc(/C=C/c2ccnc3ccccc23)cc1 100 µM
Cc1cc2nc3c(=O)[nH]c(=O)nc-3n(CC(O)C(O)C(O)CO)c2cc1C (stereo unspecified) 89.1 µM
CCNc1ncc2nc(-c3cccs3)c(=O)n(CCC#N)c2n1 50.1 µM
CN(C)c1ccc(/C=C/c2c3c(nc4ccccc24)CCCC3)cc1 44.7 µM
O=c1oc2c(O)c(O)cc3c(=O)oc4c(O)c(O)cc1c4c23 126 µM
CCCCCCC[n+]1ccc(/C=C/c2c(C)[nH]c3ccccc23)cc1 25.1 µM
CC[C@@]1(O)C(=O)OCc2c1cc1n(c2=O)Cc2cc3c(CN(C)C)c(O)ccc3nc2-1 89.1 µM
CC(=O)[C@]1(O)Cc2c(O)c3c(c(O)c2[C@@H](O[C@H]2C[C@H](N)[C@H](O)[C@H](C)O2)C1)C(=O)c1ccccc1C3=O 100 µM
CCN(CC)CCCC(C)Nc1c2ccc(Cl)cc2nc2ccc(OC)cc12 (stereo unspecified) 89.1 µM
CCOC(=O)Nc1ccc(NCc2ccc(F)cc2)nc1N 112 µM
Nc1cc(N)cc(N)c1 50.1 µM
COc1cccc(Nc2ncc3nc(-c4cccs4)c(=O)n(-c4ccccc4)c3n2)c1 50.1 µM
Nc1cc(-c2ccncc2)c[nH]c1=O 100 µM

From PubChem BioAssay AID1645887 (National Center for Advancing Translational Sciences (NCATS), 2021)
